Bioassay records deposited in PubChem by DiRusso Lab, Biochemistry Department, University of Nebraska.
Algae TAG accum: inducers of triacylglycerol accumulation in Chlamydomonas reinhardtii algae; Chlamydomonas reinhardtii TAG, Nile Red fluorescence, 72 h; calls only at 10 µM (by protocol); 44,000 tested, 0.84% active; call rule not given here;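 note: hits raise Nile Red signal meaning more stored TAG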
Active calls of the source: *; i = inactive; + = active, no number. This excerpt belongs to a sample that is enriched for hits.

SMILES | Algae TAG accum
COc1ccccc1CC(=O)NC1CC(C)(C)NC(C)(C)C1 | i
Cc1ccc(OCC(O)CN2CCN(c3ccccc3)CC2)c(C)c1 (stereo unspecified) | i
O=C(O)c1ccc(Sc2nnn(-c3ccccc3)n2)c([N+](=O)[O-])c1 | i
COc1ccc(C(=O)Nc2ccc(S(=O)(=O)Nc3nc(C)cc(C)n3)cc2)c(OC)c1 | i
O=[N+]([O-])c1ccc(C(O)CN2CCc3ccccc32)cc1 (stereo unspecified) | i
Cc1ccc(S(=O)(=O)Nc2ccc(Cl)cc2)cc1C(=O)O | i
COc1ccc(C2NC(=O)C(=O)C2=C(O)c2ccc(Cl)cc2)cc1OC (stereo unspecified) | i
COc1ccc(NC(=O)OCC(F)(F)C(F)F)cc1Cl | i
O=C(O)c1ccc(NC(=O)c2ccc([N+](=O)[O-])cc2)cc1 | i
COc1cc(NC(=O)C(Cl)Cl)c(OC)cc1Cl | +
CCN(CC)CC#CC(O)c1ccccc1 (stereo unspecified) | i
O=C(c1ccccc1)N1CCN(C(=O)c2ccc(Cl)cc2Cl)CC1 | i
Cc1ccc(C(=O)Nc2ccc(Cl)cc2C)cc1C | +
O=[N+]([O-])c1ccccc1-c1ccc(CN2CCCCC2)o1 | i
CC(=O)c1cc2c(N)c(C(N)=NC#N)sc2nc1C | i
CCS(=O)(=O)Nc1ccc(C)c(C)c1 | i
N#CC(=CC=Cc1ccccc1[N+](=O)[O-])c1nc(-c2ccc3c(c2)OCO3)cs1 | i
Cc1cc(Cl)ccc1OCC(O)CN1CCN(C)CC1 (stereo unspecified) | +
COc1ccc(/C(O)=C(\C#N)c2nc3ccccc3s2)cc1 | i
CC(CC#CCN1CCCC1)OC(C)(C)C (stereo unspecified) | i
COc1cc2c(cc1OC)CC(C)(C)N=C2 | i
c1ccc(OCCCN2CCCCC2)cc1 | i
O=[N+]([O-])c1cccc(CN2CCOCC2)c1 | i
O=C(Nc1nc2c(s1)CCCC2)c1cccc(Cl)c1 | i
CC(C)(O)C#Cc1ccc(C(=O)NC(c2ccccc2)c2ccccc2)cc1 | i
SMILES | Algae TAG accum
CCCc1cc(=O)n2[nH]cc(-c3cccc(Br)c3)c2n1 | i
Cc1cc(C)nc(NS(=O)(=O)c2ccc(NC(=O)c3ccc(C)c(Br)c3)cc2)n1 | i
CC1CCc2c(sc(NC(=O)C(C)N3C(=O)c4ccccc4C3=O)c2C(N)=O)C1 (stereo unspecified) | i
CCCCN(CC)C(=O)c1ccc(OC)cc1 | i
CCOc1ccc(OCCOCCN2CCCC2)cc1 | i
CC(=O)Nc1ccc(S(=O)(=O)N2CCN(Cc3ccccc3C)CC2)cc1 | i
O=[N+]([O-])c1ccccc1CN1CCCC1 | i
Cc1cc(C)c(/C=C/C(=O)c2cccs2)c(C)c1 | i
O=[N+]([O-])c1ccc(CN2CCN(C3CCCCCC3)CC2)cc1 | +
NC(=O)c1cc(-c2ccccc2)sc1NC(=O)c1ccc(OC(F)F)cc1 | +
CCN1CCN(CC2CC3C=CC2C3)CC1 (stereo unspecified) | i
CCOC(=O)N1CCC(N2CCN(S(=O)(=O)c3ccccc3[N+](=O)[O-])CC2)CC1 | i
COc1ccccc1C(=O)N1CCN(C(=O)C(c2ccccc2)c2ccccc2)CC1 | +
Cc1cc(I)ccc1NC(=O)Cc1ccc(Cl)cc1 | i
CCOc1ccccc1C(=O)NC1CCC(NC(=O)c2ccccc2OCC)CC1 (stereo unspecified) | i
CCS(=O)(=O)N1CCN(CC2CC3C=CC2C3)CC1 (stereo unspecified) | i
Cc1ccc(OCCCCN2CCCCC2)c(C)c1 | +
O=C(CSc1nc2ccccc2o1)c1ccc(Br)cc1 | i
CCOC(=O)N1CCN(CC(O)COCCC23CC4CC(CC(C4)C2)C3)CC1 (stereo unspecified) | i
CCC(=O)c1ccc(OCCN2CCCCC2)cc1 | i
O=C1CC(N(Cc2ccccc2)Cc2ccco2)C(=O)N1c1ccccc1 (stereo unspecified) | i
O=[N+]([O-])c1ccc(N2CCN(Cc3ccsc3)CC2)cc1 | i
O=C(C1CCCN(Cc2cccc(Br)c2)C1)N1CCCCC1 (stereo unspecified) | i
CC(C)=CCC/C(C)=C/CN1CCCN(C)CC1 | i
COc1ccccc1NC(=O)C(=O)NCCO | i
SMILES | Algae TAG accum
O=[N+]([O-])c1cc(S(=O)(=O)N2CCCCC2)ccc1N1CCOCC1 | i
O=C(Nc1ccccc1F)c1c(F)c(F)c(F)c(F)c1F | i
CN(CCC#N)C12CC3CC(CC(C3)C1)C2 | +
c1ccc(N2CCN(Cc3ccco3)CC2)cc1 | i
O=S(=O)(c1ccc(F)cc1)N1CCN(c2ccccc2)CC1 | i
CCC(C)c1ccc(NC(=O)c2cnccn2)cc1 (stereo unspecified) | i
COc1ccc(C2NC(=O)NC(C)=C2C(=O)Nc2ccc(F)c(F)c2)cc1OC (stereo unspecified) | i
CCOc1ccc(CN2CCC(C(=O)N(CCO)Cc3ccccc3)CC2)cc1 | i
CC=Cc1ccc(OCCOc2ccccc2C=O)c(OC)c1 | i
O=C(COc1ccc(Cl)cc1)Nc1ccc(Br)cc1 | i
OCCN1CCN(C/C=C/c2ccccc2)CC1 | i
CN1CCN(CC(O)COc2ccc(Cl)cc2Cl)CC1 (stereo unspecified) | i
c1ccc(N2CCN(c3ncnc4sc5c(c34)CCC5)CC2)cc1 | i
Cn1c(=O)c2c(n3nnnc13)-c1ccccc1CC21CCCC1 | i
O=C(Nc1ccc2c(c1)OCO2)c1sc2ccccc2c1Cl | i
COc1cc(CN2CCN(c3cccc(Cl)c3)CC2)cc(OC)c1O | i
Cc1ccccc1OCCCCN1CCOCC1 | +
C=CCn1c(SCC(=O)O)nnc1-c1ccc(Cl)cc1 | i
COc1cc(NC(=O)c2cccc(C)c2)c(OC)cc1NC(C)=O | i
CCOc1ccccc1NC(=O)CN(Cc1ccccc1)S(=O)(=O)c1ccc(F)cc1 | i
Cn1c(SCC(=O)NCc2ccccc2)nnc1-c1ccc(NC(=O)c2ccccc2F)cc1 | i
Cc1cc(Br)ccc1OCCCCN1CCN(C)CC1 | +
Cc1ccc(C(C)C)cc1OCCCCN1CCOCC1 | +
CC1CN(c2ccc([N+](=O)[O-])cc2)CCN1S(=O)(=O)c1ccc(Cl)cc1 (stereo unspecified) | i
O=C1CCCC2=C1C(c1cccc([N+](=O)[O-])c1)Nc1ccc3ncccc3c12 (stereo unspecified) | i
SMILES | Algae TAG accum
CN(C)CCCOc1ccc(Cl)cc1Br | i
COc1ccc(-c2cc3ccccn3c2C)cc1OC | i
Cc1cccc(C2NCCc3c2[nH]c2ccccc32)c1 (stereo unspecified) | i
Cc1ccc(NC(=O)CSc2nnc(-c3ccc(Cl)cc3Cl)n2N)c(C)c1 | +
O=C(NC1CCCCC1)c1ccc([N+](=O)[O-])o1 | i
CC(CNC(=O)c1ccc(C(C)(C)C)cc1)CN(C)C (stereo unspecified) | +
Cc1cccc(C)c1NS(=O)(=O)c1ccc(Br)cc1 | i
CC(C)NCC(=O)NC12CC3CC(CC(C3)C1)C2 | +
COCCNC(=O)c1ccc(OC)c([N+](=O)[O-])c1 | i
CCN(CC)C(=O)C1CCCN(Cc2ccc(Cl)cc2)C1 (stereo unspecified) | i
COc1ccccc1N(CC(=O)NCc1ccncc1)S(C)(=O)=O | i
